Source: PubChem BioAssay AID623868 (Vanderbilt High Throughput Screening Facility, 2012)
Among all 2,100 compounds or so, about 760 (36%) were called active. Not all results are given here. Unmarked numbers belong to inactive results.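 How the source made its calls: active means thallium-flux fluorescence traces judged by eye to show enhanced or reduced glutamate response, manual score 1 or -1, so both directions (some results past the limit were not filed as active); inactive means the rest, including fluorescent or raised-baseline compounds.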

Experiment: thallium influx changes without GIRK channels – cell-based, HEK-293 rmGlu8, no GIRK, thallium flux, counter-screen for GIRK activator project, confirmation (AID 623868);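 further: extra codes mark interference with 3 for fluorescent and 4 for baseline rise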
Details: thallium flux fluorescence, at 10 µM, actives lie on both sides, codes: 1 enhancer, -1 blocker, 0 none, thallium stimulus containing EC20 glutamate
Compound `COc1ccc(-c2c(S(=O)(=O)c3ccccc3)cnn2-c2ccccc2)cc1` has a manual score of 0. In the case of `O=C(CN1CCOCC1)Nc1ccc(C2CCCCC2)cc1`, the manual score is reported as 0. For `O=C(NCCSCc1ccco1)Nc1cccc(Cl)c1`, the manual score was 0. In the case of `O=C(NN=C1c2ccccc2-c2ccccc21)c1cccc(Br)c1`, the manual score is reported as 1 (active). `CC(C)N(Cc1nc(-c2ccccc2)no1)C(=O)CSc1ccccc1` showed a manual score of 0. `NS(=O)(=O)c1ccc(CCNC2CC(=O)N(Cc3ccccc3)C2=O)cc1` (stereo not drawn) gave a manual score of 0. Work on `CC(C)N=c1scc(-c2cccs2)n1/N=C/c1ccc(O)c(O)c1O` yielded a manual score of 0. In the case of `CCOC(=O)c1cccc(NC(=O)CSc2nnc(C3CCCCC3)n2C)c1`, the manual score is reported as -1 (active). Compound `COc1cc(/C=C2\S/C(=N/S(=O)(=O)c3ccc(C)cc3)NC2=O)c([N+](=O)[O-])cc1OC` has a manual score of 0. With `CCN(C#N)c1nc(NC(C)C)nc(NC(C)C)n1` the manual score was 0. Work on `CCN(CC)c1ccc(NC(=O)c2nc3nc(C)cc(C(F)F)n3n2)cc1` yielded a manual score of 0. For `CC1CCN(c2ccccc2NC(=S)NC(=O)c2ccco2)CC1`, the manual score was 1 (active). With `Cc1ccc(C(=O)N/N=C(/CC(=O)c2cccs2)C(F)(F)F)cc1` the manual score was 1 (active). For `C/C(=N\NC(=S)Nc1ccc(F)cc1)c1ccc2c(c1)OCCO2`, the manual score was 1 (active). Work on `CCOC(=O)C1=C(C)NC2=C(C(=O)CC(c3ccc(OC)c(OC)c3)C2)C1c1ccc(C)o1` (stereo not drawn) yielded a manual score of 0. With `CN(C)S(=O)(=O)c1cccc(NC(=S)Nc2cc(Cl)cc(Cl)c2)c1` the manual score was 0. With `CCn1c(=S)[nH]c2nc3c(cc2c1=O)CCCC3` the manual score was 1 (active). Work on `CNC(=O)c1ccc2nc(NC(C)=O)sc2c1` yielded a manual score of 0. For `Cc1ccc(C)c(NC(=S)NNC(=O)c2csc(C(C)C)c2)c1`, the manual score was 1 (active). In the case of `CN(Cc1ccccc1)C(=S)NC(=O)C1CCCCC1`, the manual score is reported as 1 (active). In the case of `Cc1ccc2c(c1)N(CC(=O)N(Cc1ccccn1)Cc1ccco1)C(=O)C(C(C)C)O2` (stereo not drawn), the manual score is reported as 0. `O=C(CSc1cccc2cccc(Cl)c12)NCc1cccs1` gave a manual score of 0. Work on `CC(Sc1nc2ccccc2c(=O)[nH]1)C(=O)O` (stereo not drawn) yielded a manual score of 0. In the case of `CC1CCN(C(C(=O)Nc2ccc3c(c2)OCO3)c2ccccc2)CC1` (stereo not drawn), the manual score is reported as 0. `CC(C)(C)c1ccc(SCC(N)=O)cc1` gave a manual score of 0. In the case of `Cc1ccc2c(c1)NC(=O)CC(c1ccccc1)=N2`, the manual score is reported as 0. `O=C(CSc1nnnn1-c1cccc2c1CCCC2)NC1CCCC1` gave a manual score of 0. Compound `O=C(c1ccco1)N1CCN(C(=O)c2cnn3c2NC(c2cccs2)CC3C(F)(F)F)CC1` (stereo not drawn) has a manual score of 0. For `CCOC(=O)c1c(NC(=S)Nc2ccccc2)sc2c1CCCCC2`, the manual score was 1 (active). In the case of `O=c1c2c(nc3c(-c4ccc(Cl)cc4)c[nH]n13)CCCC2`, the manual score is reported as 1 (active). For `CCC1CCCCN1CCCn1c(=S)[nH]c2ccccc2c1=O` (stereo not drawn), the manual score was 1 (active). In the case of `O=C(Nc1nnc(SCc2ccc(F)cc2)s1)C1CC(=O)N(c2ccc3c(c2)OCCO3)C1` (stereo not drawn), the manual score is reported as 0. `COCCNCCOc1ccccc1-c1ccccc1` showed a manual score of 0. In the case of `CCCCNC(=S)NC(=O)c1ccc(Cl)cc1Cl`, the manual score is reported as 1 (active). In the case of `COc1ccc(CNc2nc(-c3cccnc3)nn2C(=O)c2ccco2)cc1`, the manual score is reported as -1 (active). In the case of `O=C(Nc1ccncc1)c1ccc2c(c1)C(=O)N(C1CCCCC1)C2=O`, the manual score is reported as 0. `O=C1c2ccccc2C(Nc2ccc3c(c2)OCCO3)N1Cc1ccccc1` (stereo not drawn) gave a manual score of 0. In the case of `C/C(=N\NC(N)=S)c1ccc(Cl)s1`, the manual score is reported as 0.5. Work on `CCCN(CCC)CCNC(=O)C(NS(=O)(=O)c1ccc2c(c1)CCC(=O)N2)c1ccccc1` (stereo not drawn) yielded a manual score of 0. `Clc1ccccc1-c1nnc2sc(-c3ccccn3)nn12` gave a manual score of 0. For `Cc1ccccc1Nc1nc2nonc2nc1N1CCOCC1`, the manual score was 0. With `O=c1c2ccc(Cl)cc2[nH]c(=S)n1CCC1=CCCCC1` the manual score was 1 (active). For `O=C(Nc1nnc(-c2ccc(Cl)cc2)o1)c1cccc(N2C(=O)CCC2=O)c1`, the manual score was 1 (active). For `CC(C)C(=O)NC(=S)N(Cc1ccccc1)Cc1ccccc1`, the manual score was 1 (active). For `CCCc1nc2ccccc2c(=O)n1/N=C/c1c(C)[nH]n(-c2ccc(C)cc2)c1=O`, the manual score was 1 (active). With `O=C(Nc1nnc(-c2ccco2)o1)c1ccc2ccccc2c1` the manual score was 1 (active). Compound `N#CC(c1cccc(Cl)c1)c1ccc2c(C(F)(F)F)cc(C(F)(F)F)nc2n1` (stereo not drawn) has a manual score of 0. For `CCCCCC/C(C)=C1/SC(=S)NC1=O`, the manual score was 1 (active). Work on `COc1ccccc1N(C)S(=O)(=O)c1ccc(C(=O)N(CC(N)=O)C(C)C)cc1` yielded a manual score of 0. With `CCOC(=O)CSc1nc2ccc(Nc3nc(N4CCOCC4)nc(N4CCOCC4)n3)cc2s1` the manual score was 0. For `CC(C)(C)S(=O)(=O)c1ccc(S(=O)(=O)C(C)(C)C)s1`, the manual score was 0. `COc1ccc(C2c3ccc4ccccc4c3Oc3ncn(CCN4CCOCC4)c(=N)c32)cc1` (stereo not drawn) gave a manual score of 0. With `N#Cc1c(N2CCN(C(=O)c3ccccc3)CC2)nc(-c2ccccc2)c2c1CCCC2` the manual score was 0. `CC(C)C(C)(C#N)NC(=O)CSc1ncnc2sc(-c3ccccc3)cc12` (stereo not drawn) showed a manual score of 0. With `N=c1oc2ccc3ccccc3c2cc1-c1nc(-c2ccccc2)cs1` the manual score was 3. For `O=C(COc1ccccc1Cl)NC(=S)N1CCc2ccccc21`, the manual score was 1 (active). `c1ccc2c(Nc3nnc(-c4ccncc4)s3)cccc2c1` gave a manual score of 0. With `Cc1ccnc(NC(=S)NC(=O)c2cccs2)c1` the manual score was 1 (active). In the case of `CCCN(CCC)C(=S)NC(=O)c1ccc(Cl)cc1Cl`, the manual score is reported as 1 (active). With `O=C1OCCC1Sc1nc2cc(Cl)ccc2n1Cc1ccccc1` (stereo not drawn) the manual score was 1 (active). For `CCOC(=O)N1CCN(C(=O)c2oc3ccc(S(=O)(=O)N4CC(C)CC(C)C4)cc3c2C)CC1` (stereo not drawn), the manual score was 0. For `Cc1[nH]n2c(=O)cc(C(C)(C)C)nc2c1-c1ccccc1`, the manual score was 1 (active). `Cc1ccc(C2CC2c2n[nH]c(=S)n2-c2ccc(Cl)cc2)cc1` (stereo not drawn) gave a manual score of 0. In the case of `Cc1ccccc1NC(=S)c1nc2ccccc2[nH]1`, the manual score is reported as 1 (active). `O=C(NN=C(Cc1ccccc1)Cc1ccccc1)c1ccc(F)cc1` showed a manual score of 0. In the case of `COc1ccccc1NC(=O)C(=O)NNC(=O)c1ccco1`, the manual score is reported as 1 (active). Work on `CC(C)c1cc(C(F)(F)F)n2nc(C(=O)Nc3ccc4c(c3)OCO4)cc2n1` yielded a manual score of 0. With `Cc1cc2[nH]c(=O)c3ccccc3n2n1` the manual score was 0. Work on `CCOC(=O)c1cc2n(c1N)-c1ccccc1C2=O` yielded a manual score of 3. Work on `CCCCOc1ccccc1C1C(C(=O)OC)=C(C)N(C)C(C)=C1C(=O)OC` yielded a manual score of 0. With `Cc1ccccc1NC(=S)NC(=O)c1cc(-c2ccccc2)nc2ccccc12` the manual score was 1 (active). `O=C(Nn1c(C2CCCCC2)nc2ccccc2c1=O)c1ccc([N+](=O)[O-])cc1Cl` showed a manual score of 0. Work on `O=C(Nc1ccc(Br)cc1)C1CCC(=O)N1Cc1ccccc1Cl` (stereo not drawn) yielded a manual score of 0.
